Most compounds without a hit are left out; they make up all but 4.2% or so of the library.
FXN GAA850 act – increases GAA850 frataxin promoter reporter activity; activation, % at 6 µM; 360,000 compounds, 0.56% hits; HEK293 lucGAA850 FXN promoter luciferase reporter, 24 h; percent of 10 µM SAHA response; AID 540364;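 active = activation above the average of all compounds screened plus 3 SD, cutoff fixed separately per campaign, cut at about 7.5% in these data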;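 note: 0% = DMSO wells and 100% = 10 µM SAHA wells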
Wnt bcat act – activators of Wnt/beta-catenin signaling; AID 743398; 300,000 compounds, 1.2% hits; activation, % at 9.35 µM; Wnt/beta-catenin reporter cell assay, activator, plate reader; in the data active = activation above about 30%, passing the limit was not always enough; inconclusive = no clear call, values can overlap the other calls;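 note: 0% = neutral control wells and 100% = positive control wells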
AHR activator – activates the human aryl hydrocarbon receptor | P35869 | AHR-responsive luciferase reporter cells, luminescence | 320,000 compounds, 2.5% hits | AID 2796 | activation, % at 5 µM; in the data active = activation above about 47%;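 note: 0% = vehicle wells and 100% = reference agonist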
Target sequence (P35869 whole entry, looked up): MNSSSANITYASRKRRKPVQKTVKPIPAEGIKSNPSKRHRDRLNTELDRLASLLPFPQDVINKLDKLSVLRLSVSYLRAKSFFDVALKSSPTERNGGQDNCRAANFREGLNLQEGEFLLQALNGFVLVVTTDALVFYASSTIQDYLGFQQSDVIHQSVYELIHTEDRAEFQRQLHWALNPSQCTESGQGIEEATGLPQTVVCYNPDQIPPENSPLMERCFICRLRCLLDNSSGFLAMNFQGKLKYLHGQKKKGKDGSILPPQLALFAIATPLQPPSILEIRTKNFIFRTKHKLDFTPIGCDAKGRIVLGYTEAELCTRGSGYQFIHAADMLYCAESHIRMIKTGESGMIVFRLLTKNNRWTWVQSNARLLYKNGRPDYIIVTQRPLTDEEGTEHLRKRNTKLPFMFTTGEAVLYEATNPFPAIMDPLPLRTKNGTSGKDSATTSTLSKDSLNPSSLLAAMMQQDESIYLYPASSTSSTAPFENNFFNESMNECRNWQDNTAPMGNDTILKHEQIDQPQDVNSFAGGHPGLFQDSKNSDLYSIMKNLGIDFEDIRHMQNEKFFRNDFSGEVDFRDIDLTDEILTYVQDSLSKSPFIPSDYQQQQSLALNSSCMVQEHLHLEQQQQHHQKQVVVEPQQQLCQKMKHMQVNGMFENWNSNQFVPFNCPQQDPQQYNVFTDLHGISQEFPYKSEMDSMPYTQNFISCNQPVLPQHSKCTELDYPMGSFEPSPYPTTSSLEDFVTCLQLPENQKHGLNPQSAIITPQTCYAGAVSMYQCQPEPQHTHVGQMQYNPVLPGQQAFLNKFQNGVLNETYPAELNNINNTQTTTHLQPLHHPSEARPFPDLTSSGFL
esBAF inh – blocks esBAF chromatin remodeling in mouse ES cells | Bmi1-luciferase knock-in reporter, 24 h; 100% = twice the neutral-well signal | reporter increase, % at 12.5 µM | 350,000 compounds, 2% hits; in the data active = activation above about 40%; inconclusive = no clear call, values can overlap the other calls;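 note: 0% = median of the plate's neutral control wells and 100% = double that signal; a rise in the Bmi1 reporter signal indicates esBAF inhibition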
MITF act – MITF TRPM1 promoter activation in melanoma cells; SK-MEL-5 TRPM1-promoter luciferase, 24 h; % of positive control, neutral wells = 0; activation, % at 12.5 µM; 300,000 compounds, 0.75% hits; AID 588334;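 active = mean activation of at least 80% with every replicate also reaching 80%; inconclusive = mean reaches 80% but some replicate falls short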;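 note: 0% = neutral control wells and 100% = parthenolide positive control wells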
* marks the source's active call; other numbers are inactive results.

How did CCOC(=O)c1c(C)[nH]c(C)c1C(=O)CSc1nnnn1-c1ccccc1 do in these assays?
FXN GAA850 act: 5; Wnt bcat act: 3; AHR activator: 19; esBAF inh: 1; MITF act: 4

How did CCC(=O)Nc1ccc2c(c1)C(=O)N(C)C[C@H](OC)[C@@H](C)CN(Cc1ccccc1C(=O)O)[C@H](C)CO2 do in these assays?
esBAF inh: -16

Results for O=C(N[C@H]1CC[C@H](CCn2cc(C3(O)CCCC3)nn2)O[C@@H]1CO)C1CC1 ?
esBAF inh: -24

What do the screens show for `O=C(O)C[C@H]1C=C[C@@H](NC(=O)c2ccncc2)[C@H](CO)O1`?
esBAF inh: -1

Results for O=[N+]([O-])c1ccccc1C=NNc1ccccc1 ?
FXN GAA850 act: 2; Wnt bcat act: 35*; esBAF inh: 91*; MITF act: 27

How did O=C(/C=C/c1ccc(N2CCCCC2)c([N+](=O)[O-])c1)c1ccc(O)cc1 do in these assays?
FXN GAA850 act: 2; Wnt bcat act: inconclusive; AHR activator: 5; esBAF inh: 60*; MITF act: 13

What do the screens show for `COc1ccc(-c2nc3c4ccccc4ccn3c2Cc2cccc(F)c2)cc1OC`?
Wnt bcat act: 3; esBAF inh: 41*

Results for C[C@H](CO)N1C[C@H](C)[C@H](CN(C)S(=O)(=O)c2cn(C)cn2)Oc2ccc(NC(=O)C3CC3)cc2C1=O ?
esBAF inh: -1

Results for CC(=O)c1ccc(-c2nnc(CCC(=O)N3CCCC(C(=O)CC(C)C)C3)o2)s1 (stereo not given) ?
FXN GAA850 act: 5; Wnt bcat act: -1; AHR activator: 11; esBAF inh: 83*; MITF act: 73

How did N/C(=N\OC(=O)Cc1cccs1)c1ccc(Cl)cc1 do in these assays?
FXN GAA850 act: 4; Wnt bcat act: 34*; AHR activator: -2; esBAF inh: 81*; MITF act: 79

How did Cc1nc2ccc([N+](=O)[O-])cc2[nH]1 do in these assays?
FXN GAA850 act: 1; Wnt bcat act: -1; AHR activator: -1; MITF act: 10

Results for CCOC(=O)c1sc(NC(=O)Nc2ccccc2Cl)cc1C ?
FXN GAA850 act: 6; Wnt bcat act: 13; AHR activator: -12; MITF act: 33

Results for Cc1noc(C)c1NC(=O)Nc1cccc2c1O[C@H](CN(C)Cc1ccc(C(=O)O)cc1)[C@H](C)CN([C@@H](C)CO)C2=O ?
esBAF inh: -4

Results for CCCCNC(=O)CSc1nc2ccc(N3CCOCC3)cc2c(=O)n1CCc1ccccc1 ?
FXN GAA850 act: -1; Wnt bcat act: 8; AHR activator: 58*; esBAF inh: 4; MITF act: -19

Results for O=C(Nc1ccccc1C(=O)Nc1ccc2c(c1)OCO2)c1ccco1 ?
FXN GAA850 act: 2; Wnt bcat act: 0; AHR activator: 47*; esBAF inh: 12; MITF act: 7

What do the screens show for `O=C(c1ccc2ccccc2c1)N1CCN(Cc2ccccc2)CC1`?
FXN GAA850 act: 4; Wnt bcat act: 9; AHR activator: 7; esBAF inh: 69*; MITF act: 60

What do the screens show for `COc1cc(/C=C2\C(=O)N(c3cccc(C(=O)O)c3)N=C2C)ccc1OCc1ccccc1`?
FXN GAA850 act: 1; Wnt bcat act: 11; esBAF inh: 52*

What do the screens show for `CC(C)NC(=S)N=Nc1c(O)[nH]c2ccc([N+](=O)[O-])cc12`?
FXN GAA850 act: 4; Wnt bcat act: -1; AHR activator: 60*; MITF act: -30

What do the screens show for `Cc1nc(C(=O)Nc2ccccc2)sc1C1(C)CC(c2cccnc2)=NO1` (stereo not given)?
FXN GAA850 act: 4; Wnt bcat act: 22; AHR activator: 12; esBAF inh: 46*; MITF act: 53

Results for C/C(=N\NC(=O)c1ccc(Cl)cc1)c1ccccn1 ?
FXN GAA850 act: 2; Wnt bcat act: 15; AHR activator: 5; esBAF inh: -9

What do the screens show for `COC(=O)c1ccccc1NC(=O)CC(=O)Nc1ccccc1C(=O)OC`?
FXN GAA850 act: 3; Wnt bcat act: 0; AHR activator: 5; esBAF inh: 4; MITF act: 12

Results for O=C(COc1ccccc1/C=C1/NC(=O)NC1=O)Nc1ccccc1 ?
FXN GAA850 act: -1; Wnt bcat act: -12; AHR activator: 36; esBAF inh: -3; MITF act: -7

Results for COc1cccc(Cn2nnc(C(=O)Nc3ccc(C)cc3)c2N)c1 ?
FXN GAA850 act: 2; Wnt bcat act: 7; AHR activator: -2; esBAF inh: 29; MITF act: 25

How did O=C(/C(=C/c1ccc(Cl)cc1)c1nc2ccccc2[nH]1)c1cccs1 do in these assays?
FXN GAA850 act: -12; AHR activator: 58*; esBAF inh: 76*; MITF act: -95

How did Cc1sc(NC(=O)C2CCCCC2C(=O)O)c(C(N)=O)c1-c1ccc(C(C)C)cc1 (stereo not given) do in these assays?
FXN GAA850 act: 1; AHR activator: 0; esBAF inh: 62*; MITF act: 31

How did COc1ccc(N(C(C)=O)c2nc(C)cc(C)c2C#N)c(OC)c1 do in these assays?
FXN GAA850 act: 1; Wnt bcat act: 6; AHR activator: 78*; MITF act: -17

What do the screens show for `COCCCNC(=O)CCC(=O)NNc1nc2ccccc2c2nc(-c3ccccc3)nn12`?
FXN GAA850 act: 2; Wnt bcat act: -1; AHR activator: 62*; esBAF inh: 6; MITF act: -8

What do the screens show for `O=C(NCCc1c[nH]c2ccccc12)c1cncc(Br)c1`?
FXN GAA850 act: 2; Wnt bcat act: -2; AHR activator: 49*; esBAF inh: 2; MITF act: -16

What do the screens show for `CC(=O)N(c1ccccc1)c1nnc(-c2cnc(C)cn2)s1`?
FXN GAA850 act: 6; Wnt bcat act: 7; AHR activator: -1; MITF act: 98*

What do the screens show for `COCCn1c(-c2ccccc2)nc2ccccc21`?
FXN GAA850 act: 1; Wnt bcat act: 5; AHR activator: 5; esBAF inh: 11; MITF act: 16

How did Cc1noc(C)c1NC(=O)Nc1ccc2c(c1)CC(=O)N([C@H](C)CO)C[C@H](C)[C@@H](CN(C)C(=O)Nc1ccc(C(F)(F)F)cc1)O2 do in these assays?
esBAF inh: -8

What do the screens show for `O=C(Nc1ccccc1)c1csc(-c2ccccc2)n1`?
FXN GAA850 act: 3; Wnt bcat act: 8; AHR activator: 68*; MITF act: 15

Results for CCOC(=O)c1cc(-c2ccc(OC(F)F)cc2)nc2nc(SC)[nH]c(=O)c12 ?
FXN GAA850 act: 4; Wnt bcat act: -2; AHR activator: 11; MITF act: 63

Results for Cc1noc(C)c1S(=O)(=O)Nc1ccc2c(c1)C(=O)N([C@H](C)CO)C[C@@H](C)[C@@H](CN(C)C(=O)CCCN(C)C)OCCCC[C@H](C)O2 ?
esBAF inh: -7

What do the screens show for `COc1cccc(-c2cc(C(=O)N3C(C)CCCC3C)no2)c1` (stereo not given)?
FXN GAA850 act: 6; AHR activator: 11; esBAF inh: 49*; MITF act: inconclusive

Results for FC(F)(F)c1cccc(-n2cc(-c3ccccc3)[nH]c2=S)c1 ?
FXN GAA850 act: 3; Wnt bcat act: 0; AHR activator: 61*; esBAF inh: 0; MITF act: -2

Results for COc1cccc(NC(=O)/C=C/c2ccccc2[N+](=O)[O-])c1 ?
FXN GAA850 act: 5; Wnt bcat act: 14; AHR activator: 45; MITF act: 56

High-throughput results: PubChem, several laboratories
